Source: PubChem BioAssay (The Scripps Research Institute Molecular Screening Center)
Compounds with a hit are over-represented: about 1.9% of the library has one in this group of screens.
PME-1 primary: PME-1 inhibitors via competitive probe labeling, primary screen, biochemical, fluorescence polarization, FP-Rh probe, HTS; Protein phosphatase methylesterase 1 (Homo sapiens), Q9Y570; recombinant PME-1; inhibition, % at 5.9 µM; hit rate 0.53% among 320,000;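 active = inhibition above the campaign mean of all compounds plus 3 SD, cut at about 26% in these data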;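 also: competitive labeling of PME-1 active site by serine hydrolase directed probe; 0% = PME-1 with DMSO and 100% = wells lacking PME-1 enzyme; inhibitors block probe labeling so polarization falls and inhibition rises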
Target sequence (Q9Y570 whole entry, looked up): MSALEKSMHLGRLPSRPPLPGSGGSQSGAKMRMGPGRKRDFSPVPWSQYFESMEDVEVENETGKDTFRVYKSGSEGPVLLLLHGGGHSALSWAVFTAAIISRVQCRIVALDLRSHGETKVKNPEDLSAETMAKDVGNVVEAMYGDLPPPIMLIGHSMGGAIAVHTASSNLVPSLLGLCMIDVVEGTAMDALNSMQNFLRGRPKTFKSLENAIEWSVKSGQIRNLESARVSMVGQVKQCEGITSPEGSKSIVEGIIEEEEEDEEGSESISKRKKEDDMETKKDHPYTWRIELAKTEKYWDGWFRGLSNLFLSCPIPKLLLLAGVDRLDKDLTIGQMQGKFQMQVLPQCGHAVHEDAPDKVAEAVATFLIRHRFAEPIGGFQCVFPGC
LYPLA2 counter: LYPLA2 inhibitors, primary screen, counter-screen for PME1 inhibitor project, biochemical, fluorescence polarization, FP-Rh probe ABPP; recombinant LYPLA2; inhibition, % at 5.9 µM; hit rate 0.38% among 320,000; AID 2177, 2009;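 active = inhibition above the screen-wide mean plus 3 SD, limit set per campaign, cut at about 26% in these data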;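 also: 0% = LYPLA2 with DMSO and 100% = wells lacking LYPLA2 enzyme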
PREPL inh: PREPL enzyme inhibitors, primary screen, biochemical, fluorescence polarization. Prolyl endopeptidase-like (Homo sapiens), Q4J6C6. recombinant PREPL, fluorescence polarization activity-based probe. inhibition, % at 5.96 µM. hit rate 0.68% among 320,000;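 also: 0% = enzyme with DMSO and 100% = wells lacking enzyme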
Fam108B counter: mouse Fam108B serine hydrolase inhibitors, primary screen, counter-screen for RBBP9 inhibitor project, biochemical, fluorescence polarization. recombinant Fam108B, FP-Rh probe fluorescence polarization. hit rate 0.33% among 300,000. inhibition, % at 9.51 µM;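 active = inhibition above the screen mean inhibition plus 3 SD, computed separately per campaign, cut at about 18% in these data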;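 also: inhibitors lower polarization as less probe binds the enzyme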
GSTO1 counter: inhibitors of recombinant GSTO1, primary screen, counter-screen for RBBP9 inhibitor project, biochemical, fluorescence polarization. Glutathione S-transferase omega-1 (Homo sapiens), P78417. inhibition, % at 5.96 µM. hit rate 1.1% among 300,000. activity-based probe fluorescence polarization;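 active = inhibition above the campaign mean inhibition plus 3 SD, cut at about 35% in these data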;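 also: 0% = GSTO1-1 with DMSO and 100% = wells lacking GSTO1-1 enzyme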
LYPLA1 counter: LYPLA1 inhibitors, primary screen, counter-screen for PME1 inhibitor project, biochemical, fluorescence polarization, FP-Rh probe ABPP. hit rate 0.16% among 320,000. Acyl-protein thioesterase 1 (Homo sapiens), O75608. recombinant LYPLA1. inhibition, % at 5.9 µM;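 active = inhibition above the mean of all tested compounds plus 3 SD, set per campaign, cut at about 14% in these data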;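 also: inhibitors block serine hydrolase probe labeling of LYPLA1 so polarization falls; 0% = enzyme with DMSO and 100% = wells lacking LYPLA1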
PREPL inh cf: human PREPL enzyme inhibitors, confirmation, biochemical, fluorescence polarization; shares compounds with PREPL inh; recombinant PREPL, fluorescence polarization activity probe; inhibition, % at 5.96 µM; hit rate 67% among 2,000; AID 2803, 2010;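 also: 0% = protein with DMSO and 100% = wells lacking protein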
The depositor's hits bear a star; nt = not tested or not shown. Rule as the data show it, unless noted: active = inhibition above about 43%; inactive = the rest.

SMILES	PME-1 primary	LYPLA2 counter	PREPL inh	Fam108B counter	GSTO1 counter	LYPLA1 counter	PREPL inh cf
O=C(Cc1ccccc1)Nc1ccc(N2CCCC2)cc1	-8	-9	60*	-1	9	-1	15
O=C(O)c1ccc(N=Nc2c(O)[nH]c3ccc(Br)cc23)cc1	0	5	3	5	-1	2	nt
Cc1ccc(Cc2c(C)nc3nc(SCC(=O)NCCCN4CCCCCC4)nn3c2C)cc1	-2	-4	53*	-1	-5	-1	42
O=C(O)[C@H]1CCCC[C@H]1C(=O)Nc1ccc(Nc2ccccc2)cc1	-5	-1	93*	4	8	2	8
COc1ccc(/C=N/Nc2nc(-c3cccnc3)nc3ccccc23)cc1OC	-42	-15	40	-3	-26	-7	nt
O=C(O)COc1cnc2ccccc2n1	-4	1	-12	1	-4	0	nt
Cc1cccc(NCc2ccc(N(C)C)cc2)n1	4	5	-9	-1	14	2	nt
COc1ccc(C2CC(=O)Oc3c(C(CCN4CCCC(C)C4)c4ccc(N(C)C)cc4)c(OC)cc(OC)c32)cc1 (stereo not given)	-5	11	44*	4	8	2	60*
COC(=O)c1sccc1-c1ccc(/C=N/OC(=O)c2ccccc2)o1	11	-3	43*	-8	0	-4	38
COc1cc(C2C3CN(C)CC=C3C(C#N)=C(N)C2(C#N)C#N)ccc1OC(C)C (stereo not given)	3	-6	9	-5	6	-2	nt
COC(=O)[C@@]12CCCCN1[C@H](c1ccc(-c3ccc(F)cc3)cc1)[C@@H]1C(=O)N(C)C(=O)[C@@H]12	3	0	54*	5	2	1	44*
COc1ccc(CNC(=O)c2c(N)n(CCCN3CCOCC3)c3nc4ccccc4nc23)cc1	23	9	69*	9	5	1	50*
NC(=O)c1ccc([N+](=O)[O-])cc1SCc1ccccc1	6	15	16	7	6	3	nt
COCCN1CCCC(CNCc2cn(C)nc2-c2ccc(Oc3ccccc3)cc2)C1 (stereo not given)	5	-1	43*	-2	-1	2	32
Cn1c(N)c(C(=O)COC(=O)/C=C/c2cccc(F)c2)c(=O)n(C)c1=O	2	7	44*	nt	nt	-1	40
CSc1ccc(-c2nc3cnccn3c2Nc2ccc3c(c2)OCO3)cc1	8	12	50*	16	12	-3	48*
Cc1ccc2c(c1)C1CN(C)CCC1N2Sc1ccccc1[N+](=O)[O-] (stereo not given)	10	2	45*	3	4	5	38
Cc1ccc(Nc2c(-c3ccccn3)nc3ccc(C)cn23)cc1	7	4	63*	6	23	3	69*
CN(CC(=O)Nc1ccc(Cl)c(C(F)(F)F)c1)C(=O)c1cc(=O)c2ccccc2o1	4	-6	24	nt	nt	-8	nt
COc1ccc(NC(=O)COC(=O)C2CC2)c(OC)c1	2	7	10	nt	nt	1	nt
C=CC[n+]1c(-c2ccc(Cl)cc2Cl)csc1Nc1c(C)n(C)n(-c2ccccc2)c1=O	2	0	35	5	-2	2	nt
Cc1cc(C)n(CC(O)Cn2ccc3ccccc32)n1 (stereo not given)	2	3	11	3	0	0	nt
CN(CC(=O)Nc1ccccc1C(F)(F)F)C(=O)Cn1c(=O)oc2ccccc21	-3	-7	1	-5	-7	1	nt
COCC(C)NC(=O)NC(=O)c1ccc(Cl)cc1 (stereo not given)	-2	-2	11	-2	7	-1	nt
